These results are taken from publication PMC8384837, “Expanding the binding specificity for RNA recognition by a PUF domain”.

Positions count from the first letter of the chain named.

Assay in all cases: yeast three-hybrid, YBZ-1, SC-Leu-His + 0.5 mM 3-AT, 4 days
Holding throughout (details): tags: N-Gal4 AD-HA kept; label: inside an RPR1-promoter hybrid RNA with tandem MS2 sites; ssRNA

The target in one assay is T1, PUM1 PUF domain R6-IFS (Homo sapiens, UniProt Q14671 828-1176, N1043I;Y1044F;Q1047S).
T1 sequence: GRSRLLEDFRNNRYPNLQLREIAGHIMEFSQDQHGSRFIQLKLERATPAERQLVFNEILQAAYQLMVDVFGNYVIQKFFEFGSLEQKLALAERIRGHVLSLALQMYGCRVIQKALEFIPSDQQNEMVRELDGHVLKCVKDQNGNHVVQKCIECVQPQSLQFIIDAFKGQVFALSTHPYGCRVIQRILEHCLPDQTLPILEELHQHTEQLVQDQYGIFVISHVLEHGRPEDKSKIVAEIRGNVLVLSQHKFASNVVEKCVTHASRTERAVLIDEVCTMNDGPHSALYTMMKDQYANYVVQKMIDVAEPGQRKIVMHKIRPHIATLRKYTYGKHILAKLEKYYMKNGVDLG
An outline of the steps: (§1)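 Pumilio-1 PUF domain libraries, randomized (NNK) at the three base-contacting residues of each repeat, were co-expressed with matching RNA elements from a centromeric plasmid in strain YBZ-1 (LexA–MS2 coat fusion, HIS3 reporter). Transformants were plated on SC-Leu (input) and SC-Leu-His + 0.5 mM 3-AT (selection) for four days, and repeat regions were PCR-amplified and Illumina-sequenced. The interaction score is the log2 change in variant frequency from input to selection, with pseudocount 1 where absent.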

A further assay concerns the target PUM1 PUF domain R2-LWV (Homo sapiens, UniProt Q14671 828-1176, N899L;Y900W;Q903V). An outline of the steps: as §1
The next assay deals with T2, PUM1 PUF domain R6-HFR (Homo sapiens, UniProt Q14671 828-1176, N1043H;Y1044F;Q1047R).
T2 sequence: T1 sequence with I216H, S220R
An outline of the steps: as §1

The target in a further assay is T3, PUM1 PUF domain R6-KWK (Homo sapiens, UniProt Q14671 828-1176, N1043K;Y1044W;Q1047K).
T3 sequence: T1 sequence with I216K, F217W, S220K
An outline of the steps: as §1

The next assay has as its target PUM1 PUF domain R8-LYW (Homo sapiens, UniProt Q14671 828-1176, N1122L;Q1126W). The gist of the method:
as §1

For a further assay, the target named is PUM1 PUF domain R7-RRC (Homo sapiens, UniProt Q14671 828-1176, S1079R;N1080R;E1083C). An outline of the steps:
as §1

The target of another assay is PUM1 PUF domain R3-WCL (Homo sapiens, UniProt Q14671 828-1176, C935W;R936C;Q939L). An outline of the steps: as §1
For another assay, the target named is PUM1 PUF domain R3-RIG (Homo sapiens, UniProt Q14671 828-1176, C935R;R936I;Q939G). An outline of the steps:
as §1

In the next assay the target is PUM1 PUF domain R1-GGQ (Homo sapiens, UniProt Q14671 828-1176, S863G;R864G). The gist of the method:
as §1

Take “GGCUAGAACUAGUGGAUCCCCCGGCGCCCGGCGGCUCGAGCCCGGGUAAGUGAAAAUAGUCUGCAUGCCGCCGGGCGCCAUGCCUGCAGGUCGACUCUAGAAAACAUG”: the binding signal in the assay with PUM1 PUF domain R6-IFS is 5.65 log2 enrichment (interaction score). Turning to “GGCUAGAACUAGUGGAUCCCCCGGCGCCCGGCGGCUCGAGCCCGGGUAAGUGUAAAAAGUCUGCAUGCCGCCGGGCGCCAUGCCUGCAGGUCGACUCUAGAAAACAUG”, in the assay with PUM1 PUF domain R2-LWV, the binding signal is 4.15 log2 enrichment (interaction score).

With “GGCUAGAACUAGUGGAUCCCCCGGCGCCCGGCGGCUCGAGCCCGGGUAAGUGCAAAUAGUCUGCAUGCCGCCGGGCGCCAUGCCUGCAGGUCGACUCUAGAAAACAUG”, the binding signal with PUM1 PUF domain R6-HFR was 2.56 log2 enrichment (interaction score). In the case of “GGCUAGAACUAGUGGAUCCCCCGGCGCCCGGCGGCUCGAGCCCGGGUAAGUGUAAAUAGUCUGCAUGCCGCCGGGCGCCAUGCCUGCAGGUCGACUCUAGAAAACAUG”, the values for the binding signal in the assay with PUM1 PUF domain R6-HFR, with PUM1 PUF domain R6-KWK and with PUM1 PUF domain R8-LYW were 6.79 log2 enrichment (interaction score), 4.71 log2 enrichment (interaction score) and 2.44 log2 enrichment (interaction score), respectively. As for “GGCUAGAACUAGUGGAUCCCCCGGCGCCCGGCGGCUCGAGCCCGGGUAAGUCUAAAUAGUCUGCAUGCCGCCGGGCGCCAUGCCUGCAGGUCGACUCUAGAAAACAUG”, in the assay with PUM1 PUF domain R7-RRC, the binding signal is 4.91 log2 enrichment (interaction score). Regarding “GGCUAGAACUAGUGGAUCCCCCGGCGCCCGGCGGCUCGAGCCCGGGUAAGUUUAAAUAGUCUGCAUGCCGCCGGGCGCCAUGCCUGCAGGUCGACUCUAGAAAACAUG”, the binding signal in the assay with PUM1 PUF domain R7-RRC was 4.95 log2 enrichment (interaction score).

Turning to “GGCUAGAACUAGUGGAUCCCCCGGCGCCCGGCGGCUCGAGCCCGGGUAAGUGUAAGUAGUCUGCAUGCCGCCGGGCGCCAUGCCUGCAGGUCGACUCUAGAAAACAUG”, the values for the binding signal in the assay with PUM1 PUF domain R3-WCL and with PUM1 PUF domain R3-RIG were 3.36 log2 enrichment (interaction score) and 3.19 log2 enrichment (interaction score), respectively.

For the sequence “GGCUAGAACUAGUGGAUCCCCCGGCGCCCGGCGGCUCGAGCCCGGGUAAGUGUAAAUUGUCUGCAUGCCGCCGGGCGCCAUGCCUGCAGGUCGACUCUAGAAAACAUG”, in the assay with PUM1 PUF domain R1-GGQ, the binding signal is 2.33 log2 enrichment (interaction score). The same measure, in the same setting: next, “GGCUAGAACUAGUGGAUCCCCCGGCGCCCGGCGGCUCGAGCCCGGGUAAGUGUAAAUCGUCUGCAUGCCGCCGGGCGCCAUGCCUGCAGGUCGACUCUAGAAAACAUG”: 1.77 log2 enrichment (interaction score). “GGCUAGAACUAGUGGAUCCCCCGGCGCCCGGCGGCUCGAGCCCGGGUAAGUGUAAUUAGUCUGCAUGCCGCCGGGCGCCAUGCCUGCAGGUCGACUCUAGAAAACAUG”: the binding signal with PUM1 PUF domain R3-RIG is 2.45 log2 enrichment (interaction score). In the case of “GGCUAGAACUAGUGGAUCCCCCGGCGCCCGGCGGCUCGAGCCCGGGUAAGCGUAAAUAGUCUGCAUGCCGCCGGGCGCCAUGCCUGCAGGUCGACUCUAGAAAACAUG”, the binding signal in the assay with PUM1 PUF domain R8-LYW is 3.09 log2 enrichment (interaction score).
